Reference: PubChem BioAssay AID1468 (National Center for Advancing Translational Sciences (NCATS), 2008)
The campaign covered roughly 280,000 compounds. About 1,100 (0.39%) were called active. Not shown: some 7% with an inconclusive outcome. Calls follow the shape of the dose curve; as a rule, active = well fitted inhibition curve with a large enough effect; inconclusive = small, poorly fitted or top-dose-only effect, or effect the other way; inactive = flat fitted curve, though single readings scatter. For the sample, actives were picked, then their nearest neighbours and some compounds at random.

These molecules were tested against Microtubule-associated protein tau (Homo sapiens) (UniProt P10636) (assay: qHTS for Inhibitors of Tau Fibril Formation, Fluorescence Polarization). Details: K18 P301L tau heparin fibrillization, Alexa594 FP, 6 h; series mostly up to 57.7 µM; activity, negative = inhibition: at the top concentration.
Sequence of Microtubule-associated protein tau (Homo sapiens) (P10636 561-689 P618L limits assumed): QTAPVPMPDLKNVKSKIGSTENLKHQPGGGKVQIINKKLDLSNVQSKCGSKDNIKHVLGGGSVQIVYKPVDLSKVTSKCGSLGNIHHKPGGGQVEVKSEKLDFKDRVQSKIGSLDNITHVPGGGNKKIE
How it was run: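 FP of Alexa 594-tau after heparin (20 uM) induction. Substrate: human K18 P301L, 15 uM unlabeled, 0.24 uM labeled. Buffer 100 mM sodium acetate pH 7. 6 hr, 37 C.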
% is scaled to controls: 0 for no effect and ±100 for the full control effect; potency is read from the fitted curve at half-maximal effect.
Also: nearly all actives have a fitted effect of over 55% in size.

activity, negative = inhibition, inactive:
Cc1cc(C)c2oc(C(=O)Nc3c(C(=O)Nc4ccccc4)oc4ccccc34)cc(=O)c2c1 -9.93%
C(=N\N1CCN(c2ccccn2)CC1)/C1=C(N2CCOCC2)C(=C/c2ccccc2)/CC1 2.73%
Cc1ccc(S(=O)(=O)c2ccc(Oc3ccccc3)cc2)cc1 -4.08%
O=[N+]([O-])c1ccc(N=Cc2c(O)ccc3ccccc23)cc1 -5.84%
COc1ccc(Nc2nc(Cl)nc(NCc3ccco3)n2)cc1 -4.68%
CCOC(=O)c1ccc(NC(=O)CSc2nc3c([nH]c4ccccc43)c(=O)n2C)cc1 6.83%
Cc1ccc(OCCn2c(CNc3ccccc3C)nc3ccccc32)cc1 -8.29%
Cc1cc(C)cc(NS(=O)(=O)c2ccc3[nH]cc(C(=O)N4CCCCC4)c(=O)c3c2)c1 -10.1%
COc1ccc2c(c1)c(N1CCCC1=O)c(C(=O)Nc1ccccc1C(F)(F)F)n2C 2.44%
O=C(Cn1c(-c2cccs2)cc2ccccc21)NCCc1ccc(Cl)cc1 -7.69%
O=C1CCCC2=C1C(c1ccccc1)n1c(s/c(=C/c3cccc(F)c3)c1=O)=N2 (stereo not drawn) 3.54%
Cc1cccc(NC(=O)CSc2nc3c([nH]c4ccccc43)c(=O)n2-c2cc(C)cc(C)c2)c1 2.58%
CCOc1ccc(Nc2ncnc3scc(-c4ccc(OC)cc4)c23)cc1 -6.54%
COC(=O)c1sccc1S(=O)(=O)N(CC(=O)Nc1ccc(C)c(F)c1)c1ccc(C)c(C)c1 -14.9%
Cc1ccnc(SCC(N)=O)n1 -0.201%
CCC(C)(C)NC(=O)C1c2ccccc2Oc2ccccc21 -3.37%
Cc1cc(C)c(NC(=O)Cn2c(SCC(=O)NCc3ccccc3)nc3ccccc32)c(C)c1 2.13%
CC(C)C[C@H](NC(=O)Nc1cccc(C(F)(F)F)c1)C(=O)O 2.26%
Cc1ccc(NC(=O)Nc2sc3nc4n(c(=O)c3c2C)CCC(C)CC4)c(Cl)c1 (stereo not drawn) 17.2%
Brc1ccc2c(c1)NC(c1cccnc1)=NC(c1ccccc1)=N2 6.59%
O=C1OC(NC(=O)c2ccccc2)C(N2CCOCC2)=C1Cl (stereo not drawn) 2.21%
CSc1ccc(S(=O)(=O)NC2CCCCC2)cc1 -22.1%
CCOC(=O)c1ccc(NC2=CC(c3ccc(OCC)cc3)N(c3ccc(C(=O)OCC)cc3)C2=O)cc1 (stereo not drawn) -12.9%
COc1ccc(NC(=O)CSc2nc3ccccc3[nH]2)cc1 -11%
COCC(=O)Nc1nnc(COc2ccccc2)s1 8.93%
CCc1nnc(NC(=O)CCCSc2nc3ccccc3[nH]2)s1 -0.721%
COc1ccccc1CNC(=O)NCc1noc2ccc(C)cc12 1.34%
COc1ccc(S(=O)(=O)NC(C)C)cc1C(=O)NC1CCCCC1 5.06%
CC1CCC(NS(=O)(=O)c2ccc3c(c2)n(C)c(=O)c(=O)n3C)CC1 (stereo not drawn) -2.24%
COc1ccc(Cn2c(=O)c3oc4ccccc4c3n(CC(=O)Nc3ccc(F)cc3F)c2=O)cc1 -17.2%
Cc1cc(NC(=O)Nc2ccccc2)n(-c2ccccc2)n1 0.333%
Cc1ccc(NC(=O)C2CCN(S(=O)(=O)c3cc(-c4noc(C)n4)ccc3C)CC2)c(C)c1 -4.96%
Cc1c(Cl)cccc1-c1ccc(CNCCCSc2nnnn2C)o1 11.9%
COc1ccc(OC)c(NC(=O)CSc2nc3ccccc3nc2N2CCCCC2)c1 -3.04%
CC1CN(C(=O)N2CCC(C(=O)NCc3ccco3)CC2)c2cc(Cl)ccc2O1 (stereo not drawn) -17%
COc1ccc(-c2nc(SCC(=O)N3CCCCC3C)n[nH]2)cc1 (stereo not drawn) 0.155%
Cc1ccccc1CN1CCC(CNC(=O)c2cc3ccc4cccnc4c3[nH]2)CC1 -3.29%

Potency, active:
COc1ccc2c(c1OC)C(=O)OC2Nc1nc(-c2ccccc2)cs1 (stereo not drawn) 31.6 µM
Cc1ccc(NC(=O)Nc2cc(-c3ccccc3)nn2C)cc1Cl 14.1 µM
CSc1nc(Nc2ccc(F)cc2)cc(-c2ccccc2)n1 15.8 µM
N#C/C(=C\C1=C(N2CCOCC2)C(=C\c2ccccc2)/CC1)C(=O)Nc1ccccc1F 25.1 µM
Cc1ccnc(-n2sc3ccccc3c2=O)n1 25.1 µM
CC(=O)Nc1ccc2nc(SCCOc3cc(C)cc(C)c3)sc2c1 12.6 µM
